Source: PubChem (National Center for Advancing Translational Sciences (NCATS))
Shown are actives, neighbours in structure and some others; about 21% of the full set was active somewhere.
Pf growth 48h: P. falciparum growth inhibition at 48 hours (one generation); P. falciparum luciferase growth in erythrocytes, 48 h; Potency, µM (doses to about 28.7 µM), inactives show at the highest dose activity change, negative = inhibition, usual class: inhibitors; hit rate 5.9% among 310,000; also: potency is read from the fitted curve at half-maximal effect; % is scaled to controls: 0 for no effect and ±100 for the full control effect
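Luminescence readout; reporter = integrated firefly luciferase in P. falciparum. RBC culture at 2% hematocrit, 0.1% parasitemia final, 37 C/5% CO2; decreased signal taken as growth inhibition.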
Pf growth 96h: P. falciparum growth inhibition at 96 hour, primary screen for plastid delayed-death inhibitors. P. falciparum luciferase reporter growth, 96 h. Potency, µM (highest dose often 28.7 µM), for inactives: top-dose activity change, negative = inhibition, usual class: inhibitors. hit rate 6.9% among 320,000; also: potency is read from the fitted curve at half-maximal effect; % is scaled to controls: 0 for no effect and ±100 for the full control effect
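Erythrocytes infected with luciferase-expressing P. falciparum were dispensed at 2% hematocrit and 0.05% parasitemia (final), then incubated with compounds 96 hours at 37 C in 5% CO2. Luminescence after detection reagent addition reported growth.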
CHX counter: affects cycloheximide protein synthesis inhibition readout, counter-screen; cell reporter, cycloheximide protein synthesis inhibition counterscreen; max response, %; hit rate 12% among 300,000; AID 2314; in the data active = max response mostly above about 13%, no sharp cut-off; inactive = mostly below about 14%; also: read at 38.3 µM for the half of the compounds with a filed dose; 0% is about no effect
Shiga toxin inh: inhibitors of Shiga toxin in Vero cells; hit rate 9.2% among 290,000; Vero cells, Shiga toxin protein synthesis inhibition reporter; AID 2315; inhibition, % at 38.7 µM; in the data active = inhibition mostly above about 28%, no sharp cut-off; inactive = mostly below about 43%; also: 0% is about no effect
* = called active by the depositor; ? = inconclusive; nt = no result shown; [ ] = another dose, or the depositor's remark. Unless noted, calls follow the shape of the dose curve; as a rule, active = well fitted inhibition curve with a large enough effect; inconclusive = small, poorly fitted or top-dose-only effect, or another doubt; inactive = no such curve, though single readings can be large or run the other way.

SMILES	Pf growth 48h	Pf growth 96h	CHX counter	Shiga toxin inh
C/C=C/c1ccc(OCCCN2C(=O)NC(C)(C)C2=O)c(OC)c1	-9%	nt	23*	27
Cc1ccc(SCC(=O)OCC(=O)NCCC2=CCCCC2)cc1	?	7%	nt	nt
O=C1N/C(=N/N=C/c2ccccc2)SC1(c1ccccc1)c1ccccc1	nt	20%	-3	17
O=C(c1nc2ccccc2s1)N1CCSCC1	99%	nt	29*	135*
CN(CCN1CCc2ccccc2C1)Cc1nc(Cc2ccccc2F)no1	?	10µM*	2	-7
COc1cc(/C=C2\SC(=S)N(Nc3ccccc3)C2=O)ccc1O	46%	1%	51*	62*
Cc1ccc(/C=C/c2nnc(-c3cccs3)o2)cc1	74%	220%	46*	48*
Cc1ccc(NC(=O)CSc2nnc(C)n2C2CC2)cc1S(=O)(=O)N1CCOCC1	-31%	?	nt	nt
CCCN(CCC)c1nc(N)c(C#N)c(CC#N)c1C#N	nt	13µM*	4	3
Cc1cc(Cl)ccc1OCC(=O)OCC(=O)N(CC(C)C)c1c(N)n(Cc2ccccc2)c(=O)[nH]c1=O	2%	35%	nt	nt
CCOc1ccc(NC(=O)CN(C)C(=O)Cc2c(C)nc3ccccc3c2C)cc1OCC	?	?	-2	2
COc1ccc(/C=N/NC(=O)CNC(=O)C2COc3ccccc3O2)cc1OC (stereo not given)	-16%	40%	11	-2
NCCNC(=O)Cn1c(=O)c2c3c(sc2n(Cc2ccccc2)c1=O)CCCC3	?	?	-2	-8
CCCCn1c(N)c(N(Cc2ccccc2OC)C(=O)CN2C(=O)NC3(CCCC3)C2=O)c(=O)[nH]c1=O	26%	35%	nt	nt
O=C(c1ccc2ccccc2n1)N1CCN(c2ccccn2)CC1	8%	7%	-4	-3
Clc1ccc(SCCCCN2CCOCC2)cc1	2%	-8%	11	35
O=C(CCN1C(=O)c2ccccc2C1=O)NCc1ccccc1	26%	3%	12	11
O=C(O)c1ccccc1C(=O)NNc1cccc(Cl)n1	161%	116%	49*	98*
CCc1ccc(OCC(=O)OC(C)C(=O)Nc2ccc(Cl)cn2)cc1 (stereo not given)	?	-22%	nt	nt
O=C(Nc1nnc(C2CCCO2)s1)c1cccs1 (stereo not given)	69%	nt	17*	19
COc1ccccc1C(=O)NNC(=O)c1ccccc1	102%	-6%	34*	nt
CCCCCSc1cc(O)c(C(CNC)C(C)C)cc1OC (stereo not given)	0.41µM*	0.47µM*	-5	-2
COc1ccccc1-c1c(C)oc2c(CN3CCN(C)CC3)c(O)ccc2c1=O	-18%	-17%	-2	-3
O=C(CSCc1ccc(Cl)cc1)Nc1ccc(O)cc1C(=O)O	0%	380%	4	-14
O=C(/C=C/c1ccc(Cl)cc1)N1CCN(c2ccc([N+](=O)[O-])c(N3CCOCC3)c2)CC1	?	10µM*	-1	-10
SMILES	Pf growth 48h	Pf growth 96h	CHX counter	Shiga toxin inh
COc1ccccc1CN1C(=NC(=O)C2CCCCC2)SC2CS(=O)(=O)CC21 (stereo not given)	23%	36%	-4	-1
COCCNC(=O)CCc1c(C)nc2c(-c3ccc(F)cc3)c(C)nn2c1C	nt	13µM*	-3	-13
COC(=O)CC1(C(=O)OC)Oc2ccc(Br)cc2C(=O)N1c1cc(Cl)cc(Cl)c1 (stereo not given)	5.2µM*	9.3µM*	-1	-4
Cc1cnc(C(=O)N2CCCC(N3CCN(c4cccc(C(F)(F)F)c4)CC3)C2)cn1 (stereo not given)	?	?	0	-4
CCc1cc2c(NCc3ccco3)ncnc2s1	-12%	10%	-3	-3
Cc1ccc(Cn2ncc3c(NCCN(C)C)ncnc32)cc1	27%	0%	-2	12
COc1cc(C(=O)N/N=C/c2cn(Cc3cccc(F)c3)c3ccccc23)ccc1O	-28%	1.7µM*	4	17
CCN(CC)c1ccc(CNc2nc3ccccc3n2CCN2CCCCC2)cc1	?	6%	2	28
CCC(C)[C@H](NC(=O)NC(C)C)C(=O)O (stereo not given in full)	4%	-29%	-4	-3
Cc1ccc(-c2nc3ncccn3c2Nc2ccc3c(c2)OCCO3)o1	5%	?	27*	70*
CCOc1ccc(C)cc1-n1nc2ccccc2n1	20%	?	20*	19
CC1(C)Cc2nc3sc4c(=O)[nH]cnc4c3cc2CS1	15%	-12%	10*	15
CC(c1ccccc1)n1cc(C(=O)NCc2ccncc2)nn1 (stereo not given)	-19%	13%	-2	-20
C=CCN(C(=O)CC(NC(C)=O)c1ccccc1)c1nc(-c2ccc(S(C)(=O)=O)cc2)cs1 (stereo not given)	9.3µM*	?	31*	79*
Cc1nnc(SCc2c(Cl)cccc2Cl)s1	21%	78%	32*	60*
COc1ccc(NC(C)C(=O)Nc2ccc(C#N)cc2)cc1Cl (stereo not given)	nt	2.3µM*	-1	-8
Cc1cccn2c(=O)nc(SCC(=O)Nc3ccc4c(c3)OCCO4)nc12	?	8%	nt	nt
CCOc1ccc(CCNC(=O)c2cccc(S(=O)(=O)N3CCN(C(C)=O)CC3)c2)cc1OCC	?	-16%	nt	nt
COc1cc(-c2nc3ccccn3c2/N=C/c2cc(OC)c(O)cc2Cl)ccc1O	7%	9%	30*	22*
COc1cccc(/C=N/N2C(=O)CSC2=S)c1O	4%	?	32*	45*
Cc1onc(-c2ccccc2)c1C(=O)N/N=C/c1ccc([N+](=O)[O-])s1	12µM*	?	1	-1
CCCCCCSc1nnc(N)s1	2%	6%	16	7
CN(C)c1cc2c(c(N(C)C)c1)C(=O)c1ccccc1C2=O	?	4.1µM*	39*	83
O=C(COC(=O)C1CC(O)CN1S(=O)(=O)c1ccc(Cl)cc1)c1ccccc1 (stereo not given)	14%	49%	7	-11
Cc1ccc(-c2nc3ncccn3c2Nc2ccc3c(c2)OCCO3)cc1	nt	12µM*	3	-5
SMILES	Pf growth 48h	Pf growth 96h	CHX counter	Shiga toxin inh
Cc1cc(C(=O)N/N=C/c2cc(Br)cc(Br)c2OC(=O)c2cccc(F)c2)n[nH]1	12µM*	?	1	-13
CCOc1cc(Cl)c(S(=O)(=O)NCCCn2ccnc2)cc1Cl	?	?	7	-2
COC(=O)[C@@]12CCCCN1[C@H](c1ccc(-c3ccc(F)cc3)c(OC)c1)[C@@H]1C(=O)N(C)C(=O)[C@@H]12	13µM*	12µM*	nt	nt
COc1ccc(N(CC(=O)NC2CCCC2)C(=O)c2ccc(N3CCCCC3)nc2)cc1	9.3µM*	?	-7	30
Cc1ccc(C(=O)Nc2cccc(C(=O)N/N=C/c3ccc(O)cc3)c2)cc1	112%	?	28*	34
CCC(=O)Nc1cccc(-c2nnc(SCC(=O)NCc3ccco3)n2C)c1	16%	21%	2	-7
COc1ccccc1N1CCN(/N=C/c2cc(OC)c(OC(C)=O)c(OC)c2)CC1	-25%	?	-3	nt
